According to article PMC4336329 (PLoS ONE, 2015):
The campaign covered roughly 310,000 compounds. About 14,000 (4.5%) showed an effect of 50% or more. Effects have a minus sign here. The full list was thinned out, with strong results kept by preference.

Target: human ether-à-go-go-related gene (hERG) potassium channel (human, UniProt Q12809)
Test: primary screen, population patch clamp on CHO cells stably expressing hERG; higher = less effect of the substance
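Note: peak tail current of the secondary pulse compared with the same well before compound.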

Sequence of human ether-à-go-go-related gene (hERG) potassium channel (Q12809 whole entry, looked up): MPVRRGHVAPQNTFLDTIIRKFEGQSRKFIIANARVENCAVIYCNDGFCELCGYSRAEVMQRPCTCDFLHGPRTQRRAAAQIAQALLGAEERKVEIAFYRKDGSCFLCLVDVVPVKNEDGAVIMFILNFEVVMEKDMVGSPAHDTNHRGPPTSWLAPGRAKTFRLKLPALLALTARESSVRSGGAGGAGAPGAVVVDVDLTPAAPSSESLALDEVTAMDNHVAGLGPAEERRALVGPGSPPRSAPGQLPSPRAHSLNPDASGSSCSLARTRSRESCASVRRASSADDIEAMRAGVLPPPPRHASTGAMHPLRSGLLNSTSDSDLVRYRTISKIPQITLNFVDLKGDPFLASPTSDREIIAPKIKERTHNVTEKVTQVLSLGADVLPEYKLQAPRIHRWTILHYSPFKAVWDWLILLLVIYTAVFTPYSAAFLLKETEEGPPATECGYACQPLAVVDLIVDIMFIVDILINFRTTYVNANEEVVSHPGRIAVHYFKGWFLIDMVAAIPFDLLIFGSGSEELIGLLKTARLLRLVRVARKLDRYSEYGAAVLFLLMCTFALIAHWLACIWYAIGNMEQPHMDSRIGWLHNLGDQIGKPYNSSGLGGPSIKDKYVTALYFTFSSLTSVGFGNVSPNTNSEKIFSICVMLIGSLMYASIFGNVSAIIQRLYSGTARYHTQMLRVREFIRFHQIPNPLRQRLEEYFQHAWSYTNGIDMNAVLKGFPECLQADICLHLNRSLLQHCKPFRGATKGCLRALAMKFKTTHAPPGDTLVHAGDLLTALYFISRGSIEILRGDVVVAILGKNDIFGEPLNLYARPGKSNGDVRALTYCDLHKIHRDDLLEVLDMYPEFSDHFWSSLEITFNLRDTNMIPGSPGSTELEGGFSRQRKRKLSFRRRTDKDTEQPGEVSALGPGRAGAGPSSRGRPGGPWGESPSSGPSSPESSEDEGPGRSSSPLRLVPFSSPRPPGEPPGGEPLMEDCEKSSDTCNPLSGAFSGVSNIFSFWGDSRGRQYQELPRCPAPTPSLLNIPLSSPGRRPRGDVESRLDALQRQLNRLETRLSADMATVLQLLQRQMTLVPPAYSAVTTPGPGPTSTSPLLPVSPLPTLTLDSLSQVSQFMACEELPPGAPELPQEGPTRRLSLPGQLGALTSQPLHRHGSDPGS

Structure (SMILES) | hERG current change (%, negative = inhibition) at 10uM [%]
COc1ccc(OC)c(-c2nc(CN3CCCCC3c3cccnc3)c(C)o2)c1 (stereo not shown) | -1.11
C/C(=N/NC(=O)CN1CCN(Cc2ccccc2Cl)CC1)c1cccnc1 | -10.4
COc1cc2sc3ccc(C#Cc4ccccn4)cc3c(=O)c2cc1OC | 14.9
Cc1cc(C)c2nc(N(CCCN(C)C)C(=O)C3=COCCO3)sc2c1.Cl | -65.9
COc1ccc(S(=O)(=O)N2CCN(Cc3ccc4c(c3)OCO4)CC2)cc1F | -30.5
Fc1ccc(NC(=S)N2CCN(C/C=C/c3ccccc3)CC2)c(F)c1 | -25.8
Cc1cccc(NS(=O)(=O)c2c(C)nc3scc(C)n3c2=O)c1 | -65.2
O=C(O)C1Cc2ccccc2-c2ccccc2C1 | 20.1
O=C(C1CCC(CNS(=O)(=O)c2cccc3nsnc23)CC1)N1CC=C(c2ccccc2)CC1 (stereo not shown) | -10.3
CCOC(=O)NC(=O)COC(=O)c1ccc(O)cc1 | -6.29
Cc1ccc(N(C)S(=O)(=O)c2ccc(-c3cnc(C4CC4)o3)cc2)cc1 | 8.38
CCOCc1c(C(=O)NCc2ccccc2CN2CCCC2)oc2ccccc12 | -72
COc1cc(C(=O)NC(=S)Nc2ccc(NC(=O)c3ccco3)cc2)cc(OC)c1OC | -6.61
CCOc1ccc(CCNC(=O)c2cnccn2)cc1OCC | 11.1
COc1ccc(CNCc2ccc(C)cc2)c(OC)c1.O=C(O)C(=O)O | -31.3
CC(C)OCCCNC(=O)CN1CCN(Cc2ccc(Cl)cc2)C1=O | 11.6
CCOc1ccc(S(=O)(=O)N2CCCCC2)cc1NC(=O)Cc1ccsc1 | 2.15
C=CCc1cc(Cl)ccc1OCCN1CC(C)OC(C)C1.O=C(O)C(=O)O (stereo not shown) | -53.1
Cc1noc(C)c1C(=O)Nc1cccc(S(=O)(=O)N2CCCCC2)c1 | -10.6
CCOC(=O)c1ccc(CNC(=O)c2cc(COc3ccccc3SC)on2)o1 | 1.07
CCCCN(CC)CCCNC(=O)C1CCN(c2ncnc3c2sc2cccc(F)c23)CC1 | -70.3
CN(C)CC1CCCCC1OC(=O)c1ccc(Cl)c(Cl)c1.Cl (stereo not shown) | -52.1
Br.N=c1n(CCN2CCOCC2)c2ccccc2n1CC(=O)c1cccc([N+](=O)[O-])c1 | -42.2
CN1CCN(C(=O)c2ccc3c(c2)N(Cc2cccc(Cl)c2)C(=O)c2ccccc2S3=O)CC1 (stereo not shown) | -19.5
CCCCn1c(SCC(N)=O)nnc1-c1ccco1 | 15.3
O=C(Cc1ccc([N+](=O)[O-])cc1)N1CCN=C1SCc1ccccc1 | -7.33
COC(=O)C1=NN(C(=O)c2ccc(C)cc2)C(O)(c2ccc(Cl)cc2)C1 (stereo not shown) | -31.2
Cn1c(CCN2CCCCC2)nc2cc(NC(=O)COc3ccc([N+](=O)[O-])cc3)ccc21 | -63.1

Structure (SMILES) | hERG current change (%, negative = inhibition) at 10uM [%]
COC(=O)C1=C(C(=O)OC)N2C=CC=CC2(C)C(C(=O)OC)=C1C(=O)OC (stereo not shown) | -5.49
O=C(CCc1ccccc1)Nc1nccs1 | 14.9
COc1ccc(C(C)NC(=O)c2ccc(Cl)cc2)cc1OC (stereo not shown) | 0.0898
CCN1CCN(C(CNS(=O)(=O)c2ccc(Cl)cc2)c2cccnc2)CC1 (stereo not shown) | -74.2
Cc1c(C(c2ccc(O)cc2)c2c(C)n(C)n(-c3ccccc3)c2=O)c(=O)n(-c2ccccc2)n1C | -7.93
CCCCC(CC)CNC(=O)c1cccs1 (stereo not shown) | 8.33
O=S(=O)(Cc1ccccc1)N1CCN(Cc2ccc(F)cc2Cl)CC1 | 4.56
CCOc1ccc(N(CC(=O)NCc2ccccc2)S(=O)(=O)c2ccc(C)cc2)cc1 | 4.04
CCN1CCN(c2nc3c(C)cccn3c(=O)c2/C=C(\C#N)S(=O)(=O)c2ccc(C)cc2)CC1 | -62.9
COC(=O)c1cc(C(=O)CC(C)C)c[nH]1 | 16.7
O=C(/C=C/c1cccs1)N1CCN(c2ccccc2)CC1 | 1.88
Cc1ccc(SCCC(=O)NCc2ccco2)cc1 | -3.96
COc1ccc(/C=C/C(=O)NCCc2ccc(S(N)(=O)=O)cc2)cc1 | 3.55
O=C(NCc1ccco1)C1CC(=O)N(c2ccc(Cl)cc2)C1 (stereo not shown) | -6.16
COc1ccc(-c2cc(C)no2)cc1S(=O)(=O)N(C)c1cccc(C)c1 | -82.5
CC(Sc1ncc(C(F)(F)F)cc1Cl)C(=O)NC(N)=O (stereo not shown) | 0.58
O=S(=O)(NCC(c1cccnc1)N1CCc2ccccc2C1)c1ccccc1 (stereo not shown) | 10.3
Cc1cccc(N(CC(O)CN(C)C)S(=O)(=O)c2ccccc2)c1.Cl (stereo not shown) | -63
FC(F)(F)c1cc(-c2ccc(Cl)cc2)nc2ncnn12 | -16.2
CCNC(=O)NC(=O)C(C)N1C(=O)NC(c2ccccc2)(c2ccccc2)C1=O (stereo not shown) | -43.6
Cc1ccc(C2N(c3ccccc3)C(=S)N3CCCN23)cc1 (stereo not shown) | 7
O=C(NCC1CCCO1)c1ccc([N+](=O)[O-])s1 (stereo not shown) | 25.4
CCOc1ccc(NC(=O)c2ccc(NC(=S)NC3CCCCC3)cc2)cc1 | 20.9
CC(=O)N1CCC(C(=O)c2ccc(Cl)cc2)CC1 | -0.317
COc1ccccc1N1CCN(CC(O)COc2c(OC)cccc2OC)CC1.Cl (stereo not shown) | -48.4
CCC(Oc1ccccc1)C(=O)N1CCC(C(N)=O)CC1 (stereo not shown) | 15.8
CC(C)(C)NC(=O)CCCSc1nc2ccccc2s1 | -24.4
